ALDH1A1 block – ALDH1A1 (human) enzyme inhibition | P00352 | Purified ALDH1A1, NADH fluorescence, propionaldehyde substrate | Potency, µM (titrated, usually from 75.3 µM), actives largely listed as inhibitors | hit rate 7.3% among 220,000
Target sequence (P00352 whole entry, looked up): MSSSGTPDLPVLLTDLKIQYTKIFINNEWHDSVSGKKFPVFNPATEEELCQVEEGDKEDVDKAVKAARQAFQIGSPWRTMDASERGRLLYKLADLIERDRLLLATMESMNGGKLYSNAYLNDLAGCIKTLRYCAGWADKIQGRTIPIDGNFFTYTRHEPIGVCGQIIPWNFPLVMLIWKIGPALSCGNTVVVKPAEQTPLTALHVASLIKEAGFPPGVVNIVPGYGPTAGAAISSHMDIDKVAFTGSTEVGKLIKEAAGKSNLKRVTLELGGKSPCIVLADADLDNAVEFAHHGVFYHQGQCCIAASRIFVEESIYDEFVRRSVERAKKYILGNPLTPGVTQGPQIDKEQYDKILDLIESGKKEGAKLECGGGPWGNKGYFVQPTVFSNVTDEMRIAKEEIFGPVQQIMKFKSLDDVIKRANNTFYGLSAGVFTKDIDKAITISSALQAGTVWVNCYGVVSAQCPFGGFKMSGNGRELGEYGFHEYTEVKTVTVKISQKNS
IMPase cell inh – IMPase inhibition in cells. 120,000 tested, under 10 active. inhibition (IP1 accumulation), % at 46.1 µM. CHO-M1 cells, IP1 accumulation, HTRF TR-FRET ratio. AID 901; active = well fitted curve in the direction sought with a large enough effect in the signal ratio, not every such curve was filed as active; inconclusive = small, poorly fitted or top-dose-only effect, or a change in a side signal; inactive = no such curve, though single readings can be large or run the other way; the % refers to the signal ratio;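 note: cells stimulated with carbachol in lithium chloride buffer; higher means more IMPase inhibition seen as more IP1 and lower FRET ratio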
Target sequence (P97697 whole entry, looked up): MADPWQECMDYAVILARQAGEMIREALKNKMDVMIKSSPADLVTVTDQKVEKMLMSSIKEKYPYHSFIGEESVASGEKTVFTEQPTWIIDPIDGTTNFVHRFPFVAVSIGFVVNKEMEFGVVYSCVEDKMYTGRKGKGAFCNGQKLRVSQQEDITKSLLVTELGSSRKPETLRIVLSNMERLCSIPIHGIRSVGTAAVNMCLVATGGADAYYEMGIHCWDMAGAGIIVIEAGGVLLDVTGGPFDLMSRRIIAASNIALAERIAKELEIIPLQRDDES
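Elevated IP1 in lysates lowers TR-FRET signal (665/620 ratio and 620 channel reported). Cells were CHO-M1, given carbachol (50 uM as added) plus 50mM LiCl, pH 7.4, 30 min, 37C; compounds titrated up to 46 uM; AC50 by Hill equation.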
PNC assembly inh – inhibitors of perinucleolar compartment assembly; hit rate 3.1% among 140,000; PC3M PTB-GFP, PNC prevalence imaging, 16 h; stronger effect = lower value; AID 2417; activity change (PNC), negative = inhibition, % at 10 µM;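 active = readout at or below -70, meaning at least 70% loss of cells showing the perinucleolar compartment, a nuclear body marking cancer cells; inconclusive = readout between -30 and a set limit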
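PC3M cells stably expressing PTB-GFP, 750–1000 cells/well, treated 16 h at 37 °C with compound (23 nl of library stock), in duplicate. After paraformaldehyde fixation and Hoechst stain, imaged at 20x; PNC prevalence scored by image analysis.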
NPSR antag – antagonists of human neuropeptide S receptor cAMP signaling. Q6W5P4. CHO-NPSR cells, cAMP TR-FRET, antagonist mode. Potency, µM (highest dose often 38.3 µM), actives largely listed as inhibitors. hit rate 1% among 220,000. AID 1461; active = well fitted curve in the direction sought with a large enough effect; inconclusive = small, poorly fitted or top-dose-only effect, or another doubt; inactive = no such curve, though single readings can be large; an effect the other way counts as inactive or inconclusive; note: nearly all actives have a fitted effect of over 50% in size
IMPase Li inh – membrane-permeable IMPase blocker, potentiated with lithium | CHO-M1 cells, IP1 TR-FRET (IP-One), carbachol + lithium | AID 1457 | hit rate 0.35% among 210,000 | Potency, µM (titrated, usually from 59.4 µM), usual class: inhibitors; active = well fitted curve in the direction sought with a large enough effect; inconclusive = small, poorly fitted or top-dose-only effect, or another doubt; inactive = no such curve, though single readings can be large; an effect the other way counts as inactive or inconclusive;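 note: IP1 builds up when IMPase is blocked and the TR-FRET signal falls; nearly all actives have a fitted effect of over 50% in size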
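Concentration–response in CHO-M1 cells, lithium-potentiated; 30 min at 37C. IP1 detected by competitive TR-FRET after 10 min lysis at RT. Hill-fitted AC50.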
HPGD block – blocks human HPGD enzyme activity | P15428 | purified HPGD, NADH fluorescence kinetic, PGE2 substrate | Potency, µM, actives largely listed as inhibitors | hit rate 4.3% among 150,000 | AID 894
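20 nM HPGD preincubated 15 min at room temperature with compound in 50 mM Tris-HCl pH 8, 0.01% Tween 20. Started with 1 mM NAD+ and 30 uM prostaglandin E2; NADH fluorescence (360/450 nm) read 5 times over 30-s intervals, last minus first.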
Each line names hits and unclear results; the compound was inactive in the other large screens. Compounds with a hit are over-represented: about 11% of the library has one in this group of screens. Unless noted, calls come from the whole dose curve; as a rule, active = well fitted inhibition curve with a large enough effect (not every such curve was filed as active); inconclusive = small, poorly fitted or top-dose-only effect, or another doubt; inactive = no such curve, though single readings can be large or run the other way.

CCN(CC)CCCNC(=O)CN1C(=O)CSc2ccc(S(=O)(=O)N3CCOCC3)cc21	PNC assembly inh -113 (no result: IMPase cell inh)
COc1cc(NC(=O)c2cccs2)c(C(=O)OCC(=O)NC(=O)NC(C)(C)C)cc1OC	PNC assembly inh -98
Cn1c(=O)c2c(nc(CN3CCOCC3)n2CCCc2ccccc2)n(C)c1=O	none
COc1ccc2c(c1)CCc1c(C(=O)NCCN3CCOCC3)noc1-2	none
N#C/C(=C\c1ccc(-c2ccccc2)o1)C(=O)Nn1cnnc1	HPGD block 16µM
CCOc1ccc(-c2nc(-c3cccnc3)no2)cc1	PNC assembly inh -100.0
COc1ccc(OC)c(S(=O)(=O)N2CCC(C(=O)N3CCc4ccccc4C3)CC2)c1	ALDH1A1 block inconclusive, HPGD block 22µM
Oc1ccccc1-c1cc(-c2ccccc2Cl)[nH]n1	HPGD block 14µM
O=Cc1c(F)cccc1N1CCCC1	none (no result: IMPase cell inh, PNC assembly inh, HPGD block)
Cc1ccc(NC(=O)Cn2c(O)c(N=NC(=O)c3cc4ccccc4cc3O)c3ccccc32)cc1	ALDH1A1 block inconclusive, NPSR antag inconclusive (no result: IMPase cell inh)
Cc1ccc(-n2nc(C)c3c2OC(N)=C(C#N)C3c2ccc(C)o2)cc1 (configuration not stated)	ALDH1A1 block 1.58µM
O=c1[nH]c2cc3c(cc2cc1CN(CCCO)Cc1nnnn1Cc1ccc(F)cc1)OCO3	ALDH1A1 block inconclusive, IMPase Li inh inconclusive, HPGD block inconclusive
COc1cc(O)c(C(=O)/C=C/c2ccc(OC)c(O)c2)c(OC)c1	ALDH1A1 block 14µM, HPGD block 7.9µM (no result: IMPase cell inh, PNC assembly inh, NPSR antag)
Cc1ccc(N2CCCn3c2nc2c3c(=O)n(CCN3CCOCC3)c(=O)n2C)cc1	none
Cc1cc(C)cc(Oc2ccccc2/C=N\O)c1	PNC assembly inh inconclusive, HPGD block 22.4µM
Cc1cc(N/C=C(\C#N)S(=O)(=O)c2ccccc2Cl)nc(C)n1	none (no result: ALDH1A1 block, IMPase cell inh, PNC assembly inh, IMPase Li inh, HPGD block)
c1ccc(Cc2nnc3sc(-c4ccncc4)nn23)cc1	ALDH1A1 block 7.9µM, PNC assembly inh inconclusive, HPGD block 11µM
Cc1ccc2oc3c(c(=O)c2c1)C(c1ccccc1F)N(CCCN(C)C)C3=O (configuration not stated)	none (no result: ALDH1A1 block, PNC assembly inh, NPSR antag, IMPase Li inh, HPGD block)
O=C(Cc1c[nH]c2ccccc12)Nc1nc2ccccc2[nH]1	none
O=C(Nc1ccccc1C(=O)O)c1cc(S(=O)(=O)N2CCOCC2)cs1	none (no result: IMPase cell inh, PNC assembly inh, HPGD block)
CN(C)CC/C=C1\c2cc(F)ccc2CSc2ccccc21	none (no result: IMPase cell inh)
COc1ccc(-c2[nH]nc3c2C(c2ccoc2)C(C#N)=C(N)O3)cc1 (configuration not stated)	PNC assembly inh inconclusive, HPGD block 13µM
CCOC(=O)c1c(C)n(C(=O)c2ccco2)c(=O)n1C(=O)c1ccco1	HPGD block 22µM
COc1ccc(-n2c(C)cc(-c3csc(N)n3)c2C)cc1	ALDH1A1 block 25µM
CCN(CC)C(=S)NC(=O)c1ccc(OC)c(Br)c1	ALDH1A1 block inconclusive (no result: IMPase cell inh)
O=C(c1cccc(S(=O)(=O)NCc2ccccc2)c1)N1CCN(Cc2ccccc2)CC1	ALDH1A1 block 17.8µM
Nn1c(SCC(=O)N2CCc3ccccc3C2)nnc1-c1cccs1	ALDH1A1 block inconclusive (no result: IMPase Li inh, HPGD block)
Cc1cccc(C2=NN(c3ccccc3)[C@@H](C(=O)N3CCOC3=O)[C@@H]2c2ccccc2)c1	ALDH1A1 block inconclusive, HPGD block inconclusive (no result: IMPase cell inh, PNC assembly inh, NPSR antag)
COc1ccc(/C=C2/C(=O)N(Cc3ccccc3)N=C2C)cc1	ALDH1A1 block inconclusive (no result: IMPase cell inh)
C/C(=N\NC(=O)c1ccc(Cl)cc1)c1ccc(N2CCOCC2)cc1	HPGD block inconclusive (no result: IMPase cell inh)
c1ccc(C(Cc2nc(-c3ccncc3)no2)c2ccccc2)cc1	none
CCCc1nnc2n1N=C(c1ccc(OC)c(OC)c1)CS2	none
COCc1cc(C)nc(Nc2ccc(C)c(C)c2)c1C#N	ALDH1A1 block 28µM, IMPase cell inh inconclusive (no result: IMPase Li inh, HPGD block)
COc1ccccc1NS(=O)(=O)c1cc(NC(=O)Nc2cccc(C)c2)ccc1N1CCCCC1	ALDH1A1 block inconclusive, HPGD block inconclusive (no result: IMPase cell inh)
COc1ccc(/C=C/C(=O)c2ccc(C)c([N+](=O)[O-])c2)cc1O	ALDH1A1 block 22µM, HPGD block 22µM
COC(=O)c1sccc1NC(=O)c1cc2c(s1)CCCC2	ALDH1A1 block inconclusive, IMPase cell inh inconclusive, NPSR antag inconclusive, HPGD block inconclusive
c1ccc(Cc2nnc3sc(-c4ccc5c(c4)OCCO5)nn23)cc1	ALDH1A1 block inconclusive, HPGD block inconclusive
COc1ccc(C(=O)Nc2ccc(Cl)c(S(=O)(=O)Nc3ccccc3OC)c2)cc1	ALDH1A1 block inconclusive, PNC assembly inh inconclusive
O=C1c2ccccc2-c2nc3ccccc3nc21	ALDH1A1 block 13µM, PNC assembly inh inconclusive
CC(C)C[C@H](NC(=O)C1(c2ccccc2)CCN(C(=O)[C@H]2CSCN2C(=O)OC(C)(C)C)CC1)C(=O)O	PNC assembly inh -114 (no result: IMPase cell inh)
O=C(NCc1ccco1)c1cc(-c2ccccc2)c(N2CCOCC2)s1	ALDH1A1 block inconclusive
O=C(CSc1nc2c([nH]c3ccccc32)c(=O)n1-c1cccc(Cl)c1)N1CCOCC1	none
COc1ccc(/C=N/NC(=O)CCn2cnc(-c3ccccc3)c2-c2ccccc2)cc1	ALDH1A1 block inconclusive, PNC assembly inh -108 (no result: IMPase cell inh)
O=C(Nc1nccs1)c1ccc(COc2ccccc2Br)o1	PNC assembly inh -88
COC(=O)c1cc(N=C(N)N=C(N)N)cc(C(=O)OC)c1	none (no result: ALDH1A1 block, IMPase cell inh, PNC assembly inh, IMPase Li inh, HPGD block)
O=C(N/N=C/c1ccc[nH]1)c1sc2ccccc2c1Cl	ALDH1A1 block inconclusive, PNC assembly inh inconclusive, HPGD block inconclusive
COc1ccc(/C=C2/C(=O)N(c3nc4ccccc4s3)N=C2CSc2ccc(Cl)cc2)cc1	ALDH1A1 block inconclusive, HPGD block 14µM
C=CCN=C(NC#N)SCc1ccccc1	none
CCS(=O)(=O)n1nc(-c2ccc(Cl)cc2)nc1N	none
O=C(NCCC1=CCCCC1)C1CCN(S(=O)(=O)N2CCCC2)CC1	ALDH1A1 block inconclusive (no result: IMPase cell inh, PNC assembly inh, HPGD block)
COc1ccc(C2C(C(=O)c3ccco3)=C(O)C(=O)N2CCOCCO)cc1OC (configuration not stated)	ALDH1A1 block 20µM
CCOC(=O)/C(C#N)=C1\CCCN1CC(N)=S	ALDH1A1 block 20µM, HPGD block inconclusive (no result: IMPase cell inh)
Cc1ccc2c(c1)nnn2C1CCN(C(=O)C2CCCCC2)CC1	ALDH1A1 block 7.9µM, PNC assembly inh inconclusive
O=Cc1ccc(N2CCCCCC2)cc1	ALDH1A1 block 0.056µM
O=C(NCc1ccc2c(c1)OCO2)C1CCCN1C(=O)Nc1ccc(F)cc1 (configuration not stated)	none (no result: IMPase Li inh, HPGD block)
Cc1ccc(C2CC2C(=O)NNC(=S)Nc2cccc(C)c2)cc1 (configuration not stated)	ALDH1A1 block 17.8µM, PNC assembly inh inconclusive
COc1ccc(N2C(=O)CC(SCC(=O)O)C2=O)cc1 (configuration not stated)	ALDH1A1 block inconclusive
